The values below come from PubChem BioAssay (EPA / NIEHS).

Several values for one entry are separate records, joined by “and”; a condition that tells them apart may be missing. Equal entries are not always repeated. Records with an inconclusive call do not appear. The source holds several records for some structures; these can differ, active in one and inactive in another. Activity calls are given as the source filed them. How the source made its calls, unless noted: active means hit-call score of the fitted dose curve at least 0.9, where 1 is the maximum; inconclusive means response in the unintended direction; inactive means score below 0.9.

The nature of assay [1]: ATG_TAL_CIS: Attagene CIS-FACTORIAL HepG2 Assay for human TAL Basal Promoter (AID 2282966; active means hit-call score of the fitted dose curve at least 0.9, where 1 is the maximum; inactive means score below 0.9;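 further: background control endpoint measuring basal TAL promoter reporter mRNA not a specific factor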). The conditions noted are these: HepG2 Attagene cis-factorial TAL promoter reporter; actives raise or lower the signal. Summed up: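 HepG2 cells were transiently transfected with promoter-driven multiplexed reporter units and dosed for 24 h. Reporter mRNA was measured by RT-PCR with capillary electrophoresis fluorescence; bidirectional fits used DMSO as baseline, serving as a background control.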

A short description of assay [2]: ATG_TGFb_CIS: Attagene CIS-FACTORIAL HepG2 Assay for human Transforming Growth Factor (TGF) (AID 2282967; active means hit-call score of the fitted dose curve at least 0.9, where 1 is the maximum; inactive means score below 0.9). The conditions noted are these: HepG2 Attagene CIS TGFb reporter, mRNA transcription; actives raise or lower the signal. The essentials:
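HepG2 cells transiently transfected with cis-promoter-driven multiple reporter units measure endogenous TF activity; reporter mRNA quantified at 24 h by RT-PCR, FAM labeling, HpaI digestion and capillary electrophoresis. Bidirectional fit vs DMSO.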

A short description of assay [3]: ATG_VDRE_CIS: Attagene CIS-FACTORIAL HepG2 Assay for human Vitamin D Receptor Element (VDRE) (AID 2282968; active means hit-call score of the fitted dose curve at least 0.9, where 1 is the maximum; inactive means score below 0.9). The conditions noted are these: HepG2 VDRE cis-reporter transcription, actives raise or lower the signal. Summed up:
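RT-PCR/CE readout of reporter mRNA; HepG2, transient transfection, 24 h dosing; DMSO baseline; bidirectional analysis.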

In assay [4] the target is Nuclear receptor subfamily 1 group I member 3 (Homo sapiens) (UniProt Q14994). Put plainly: ATG_CAR_TRANS: Attagene TRANS-FACTORIAL HepG2 Assay for human Constitutive Androstane Receptor (CAR) (AID 2282969).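 Further: activators raise reporter mRNA above DMSO so AC50 marks induction.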 As to conditions: HepG2 Attagene TRANS-FACTORIAL CAR reporter. The essentials: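 HepG2 cells transiently transfected with multiplexed GAL4-UAS reporter units expressing chimeric NR-Gal4 proteins; compound exposure 24 h. Reporter mRNA measured by RT-PCR, 6-FAM labelling, HpaI digestion and capillary electrophoresis; gain-of-signal fitted against DMSO baseline.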
Sequence of Nuclear receptor subfamily 1 group I member 3 (Homo sapiens) (Q14994 whole entry, looked up, the tested form may be a part): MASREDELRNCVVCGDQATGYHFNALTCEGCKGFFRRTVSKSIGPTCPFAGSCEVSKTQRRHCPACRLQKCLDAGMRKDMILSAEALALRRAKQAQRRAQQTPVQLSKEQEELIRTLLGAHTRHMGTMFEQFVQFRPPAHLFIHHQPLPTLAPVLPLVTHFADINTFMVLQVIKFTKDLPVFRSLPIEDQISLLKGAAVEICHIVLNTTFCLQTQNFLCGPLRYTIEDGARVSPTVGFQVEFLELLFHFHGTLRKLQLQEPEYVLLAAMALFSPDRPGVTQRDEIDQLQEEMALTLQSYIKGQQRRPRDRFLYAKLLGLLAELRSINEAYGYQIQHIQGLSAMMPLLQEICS

The target in assay [5] is Estrogen receptor (Homo sapiens) (UniProt P03372). Put plainly: ATG_ERa_TRANS: Attagene TRANS-FACTORIAL HepG2 Assay for human Estrogen Receptor alpha (ERa) (AID 2282970). The conditions noted are these: HepG2 Attagene TRANS ERa GAL4 reporter, mRNA. Summed up: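 HepG2 cells transiently transfected with multiplexed GAL4-UAS reporter units; ERa activity read via exogenous chimeric NR-Gal4 protein. After 24 hour compound exposure, reporter mRNA measured by RT-PCR with 6-FAM labelling and capillary electrophoresis; gain-of-signal fitted relative to DMSO.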
Sequence of Estrogen receptor (Homo sapiens) (P03372 whole entry, looked up, the tested form may be a part): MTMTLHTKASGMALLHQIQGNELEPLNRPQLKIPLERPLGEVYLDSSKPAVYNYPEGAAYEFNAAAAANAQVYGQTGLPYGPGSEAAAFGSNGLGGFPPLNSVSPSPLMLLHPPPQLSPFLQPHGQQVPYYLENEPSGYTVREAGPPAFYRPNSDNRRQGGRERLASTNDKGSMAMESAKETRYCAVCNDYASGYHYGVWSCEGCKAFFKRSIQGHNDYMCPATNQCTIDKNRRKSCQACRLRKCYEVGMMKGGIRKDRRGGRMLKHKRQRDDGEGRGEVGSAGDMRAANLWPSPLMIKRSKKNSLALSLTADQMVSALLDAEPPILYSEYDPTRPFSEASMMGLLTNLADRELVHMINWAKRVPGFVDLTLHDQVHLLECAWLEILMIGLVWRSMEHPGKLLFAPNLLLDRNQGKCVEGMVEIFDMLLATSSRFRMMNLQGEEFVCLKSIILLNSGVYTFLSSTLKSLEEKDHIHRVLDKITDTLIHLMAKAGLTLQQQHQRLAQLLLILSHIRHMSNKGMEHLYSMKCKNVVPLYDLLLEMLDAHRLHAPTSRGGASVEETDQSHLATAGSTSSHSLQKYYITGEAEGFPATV

Assay [6] concerns the target Steroid hormone receptor ERR1 (Homo sapiens) (UniProt P11474). Put plainly: ATG_ERRa_TRANS: Attagene TRANS-FACTORIAL HepG2 Assay for human Estrogen-Related Receptor alpha (ERRa) (AID 2282971). The conditions noted are these: HepG2 Attagene TRANS reporter, ERRa transactivation. The essentials: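 HepG2 cells transiently transfected with multiplexed GAL4-UAS reporter units reading chimeric ERRa-Gal4 activity; 24 h compound exposure. Reporter mRNA measured by RT-PCR, 6-FAM labelling, HpaI digest and capillary electrophoresis; gain of signal fitted versus DMSO baseline.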

The target in assay [7] is X-box-binding protein 1 (Homo sapiens) (UniProt P17861). The assay is described as follows: ATG_Xbp1_CIS: Attagene CIS-FACTORIAL HepG2 Assay for human X-box Binding Protein 1 (XBP1) (AID 2282972; active means hit-call score of the fitted dose curve at least 0.9, where 1 is the maximum; inactive means score below 0.9). The conditions noted are these: HepG2 XBP1 cis-element reporter, Attagene multiplex; actives raise or lower the signal. The essentials:
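HepG2 cells transiently transfected with multiple cis-element reporter units report endogenous TF activity; 24 h exposure, then reporter mRNA measured by RT-PCR, 6-FAM labelling, HpaI digestion and capillary electrophoresis. Bidirectional fitting versus DMSO.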

The nature of assay [8]: ATG_M_19_TRANS: Attagene TRANS-FACTORIAL HepG2 Assay for M19 Transcription Factor (Internal Marker) (AID 2282974). As to conditions: HepG2 Attagene TRANS-FACTORIAL M19 internal marker reporter. Summed up:
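Cells: human HepG2, transiently transfected with multiplexed reporter transcription units. Exposure: 24 h. Detection: RT-PCR of reporter mRNA with capillary electrophoresis. Analysis: gain-of-signal vs DMSO.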

Assay [9] deals with Glucocorticoid receptor (Homo sapiens) (UniProt P04150). The assay is described as follows: ATG_GR_TRANS: Attagene TRANS-FACTORIAL HepG2 Assay for human Glucocorticoid Receptor (GR) (AID 2282978).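 Further: activators score as hits since higher reporter transcript over DMSO is fitted.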 The conditions noted are these: HepG2 Attagene TRANS GR reporter, mRNA transcription. Summed up:
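In this trans-factorial format, exogenous NR-GAL4 chimeric proteins in transfected HepG2 cells regulate GAL4-UAS reporter transcription. After 24 h treatment, reporter mRNA induction relative to DMSO is read by RT-PCR and capillary electrophoresis.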

Assay [10] addresses Hepatocyte nuclear factor 4-alpha (Homo sapiens) (UniProt P41235). Put plainly: ATG_HNF4a_TRANS: Attagene TRANS-FACTORIAL HepG2 Assay for human Hepatocyte Nuclear Factor 4 alpha (HNF4a) (AID 2282982). As to conditions: HepG2 HNF4a transactivation reporter, mRNA readout. The essentials: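 Cells used were human HepG2, transiently carrying GAL4-UAS reporter units read out against exogenous NR-GAL4 chimeras. Reporter transcript levels after 24 h dosing were quantified by fluorescent RT-PCR and capillary electrophoresis.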

Assay [11] is described as follows: ATG_M_32_TRANS: Attagene TRANS-FACTORIAL HepG2 Assay for M32 Transcription Factor (Internal Marker) (AID 2282984). As to conditions: HepG2 Attagene TRANS M32 internal marker reporter. Summed up: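 Human hepatoma HepG2, transient MRTU transfection, 24 h treatment. RNA → RT-PCR → fluorescent primer extension → HpaI digest (2 h, 37 C) → CE. Positive-direction fit vs DMSO.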

The target in assay [12] is Nuclear receptor subfamily 4 group A member 2 (Homo sapiens) (UniProt P43354). The assay is described as follows: ATG_NURR1_TRANS: Attagene TRANS-FACTORIAL HepG2 Assay for human Nuclear Receptor Related Protein 1 (NURR1) (AID 2282985). The conditions noted are these: HepG2 Attagene TRANS reporter, mRNA readout. Summed up:
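After 24 h chemical dosing, total RNA from transiently transfected HepG2 cells was reverse-transcribed and reporter cDNA PCR-amplified, FAM-labelled and analysed by capillary electrophoresis. Activity fitted in positive direction, DMSO as negative control.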

Assay [13] has as its target Transcriptional activator Myb (Homo sapiens) (UniProt P10242). Put plainly: ATG_Myb_CIS: Attagene CIS-FACTORIAL HepG2 Assay for human Myeloblastosis (Myb) Proto-Oncogene Transcription Factor (AID 2282986; active means hit-call score of the fitted dose curve at least 0.9, where 1 is the maximum; inactive means score below 0.9). The conditions noted are these: HepG2 Attagene CIS-FACTORIAL Myb reporter transcription; actives raise or lower the signal. The essentials: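 Steps: transfect HepG2 with cis-regulated reporter units; dose with chemical for 24 h; isolate RNA, reverse-transcribe, PCR-amplify and FAM-label reporter sequences; digest with HpaI; resolve by capillary electrophoresis. Activity fitted in both directions relative to DMSO.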

In assay [14] the target is Nuclear respiratory factor 1 (Homo sapiens) (UniProt Q16656). The assay is described as follows: ATG_NRF1_CIS: Attagene CIS-FACTORIAL HepG2 Assay for human Nuclear Respiratory Factor 1 (NRF1) Orphan Gene (AID 2282987; active means hit-call score of the fitted dose curve at least 0.9, where 1 is the maximum; inactive means score below 0.9). As to conditions: HepG2 NRF1 cis-element reporter, Attagene multiplex; actives raise or lower the signal. The essentials: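 Fluorescence intensity of labelled reporter cDNA fragments, resolved by capillary electrophoresis, served as readout for NRF1 cis-element activity. Transiently transfected HepG2 cells were dosed for 24 hours; activity in either direction was fitted against DMSO negative control.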
Sequence of Nuclear respiratory factor 1 (Homo sapiens) (Q16656 whole entry, looked up, the tested form may be a part): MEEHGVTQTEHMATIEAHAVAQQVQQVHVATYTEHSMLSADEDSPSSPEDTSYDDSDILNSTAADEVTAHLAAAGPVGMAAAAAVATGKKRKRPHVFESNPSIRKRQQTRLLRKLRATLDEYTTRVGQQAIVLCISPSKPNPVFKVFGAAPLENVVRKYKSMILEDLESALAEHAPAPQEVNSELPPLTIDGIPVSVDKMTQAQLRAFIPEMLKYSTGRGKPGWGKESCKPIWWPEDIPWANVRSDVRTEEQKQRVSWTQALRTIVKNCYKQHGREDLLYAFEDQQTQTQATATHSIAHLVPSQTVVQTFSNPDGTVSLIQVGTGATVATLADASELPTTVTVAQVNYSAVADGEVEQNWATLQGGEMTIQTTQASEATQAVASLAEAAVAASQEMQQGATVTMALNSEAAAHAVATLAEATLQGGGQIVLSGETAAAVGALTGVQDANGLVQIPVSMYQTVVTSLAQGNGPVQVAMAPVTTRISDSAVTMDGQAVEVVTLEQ

Assay [15] has as its target Estrogen-related receptor gamma (Homo sapiens) (UniProt P62508). The assay is described as follows: ATG_ERRg_TRANS: Attagene TRANS-FACTORIAL HepG2 Assay for human Estrogen-Related Receptor gamma (ERRg) (AID 2282977).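 Further: hits increase reporter signal over DMSO so potencies reflect activators.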 The conditions noted are these: HepG2 Attagene TRANS reporter, ERRg transactivation. Summed up:
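HepG2 cells transiently transfected with multiplexed GAL4-UAS reporter units driven by chimeric NR-Gal4 proteins; 24 h exposure. Reporter mRNA quantified by RT-PCR, fluorescent labelling, HpaI digestion and capillary electrophoresis; gain of signal vs DMSO.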

In assay [16] the target is Bile acid receptor (Homo sapiens) (UniProt Q96RI1). Put plainly: ATG_FXR_TRANS: Attagene TRANS-FACTORIAL HepG2 Assay for Farnesoid X Receptor (FXR) (AID 2282979).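 Further: hits raise reporter mRNA above DMSO so AC50 marks FXR activation.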 The conditions noted are these: HepG2 Attagene TRANS FXR-GAL4 reporter transcription. Summed up:
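HepG2 cells transiently transfected with reporter constructs in which a chimeric FXR-GAL4 protein drives a GAL4-UAS reporter; 24 h compound exposure. Reporter mRNA measured by RT-PCR, FAM labelling, HpaI digestion and capillary electrophoresis; gain-of-signal versus DMSO.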

Assay [17] can be described thus: ATG_M_06_TRANS: Attagene TRANS-FACTORIAL HepG2 Assay for M06 Transcription Factor (Internal Marker) (AID 2282983). As to conditions: HepG2 Attagene TRANS M06 internal marker reporter. Summed up: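 HepG2 cells transiently transfected with multiplexed GAL4-UAS reporter transcription units; after 24 h compound exposure, reporter mRNA measured by RT-PCR, FAM-labelled primer extension, HpaI digestion and capillary electrophoresis. Gain-of-signal fitted versus DMSO baseline; background control readout.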

The nature of assay [18]: ATG_GAL4_TRANS: Attagene TRANS-FACTORIAL HepG2 Assay for GAL4 (Internal Marker) (AID 2282976). As to conditions: HepG2 Attagene TRANS GAL4 internal marker reporter. Summed up:
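HepG2 cells transiently transfected with multiplexed GAL4-UAS reporter constructs were dosed for 24 h. Reporter mRNA was measured by RT-PCR, 6-FAM primer extension, HpaI digestion and capillary electrophoresis, and gain of signal was fitted relative to DMSO.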

For assay [19], the target named is Oxysterols receptor LXR-beta (Homo sapiens) (UniProt P55055). The assay is described as follows: ATG_LXRb_TRANS: Attagene TRANS-FACTORIAL HepG2 Assay for human Liver X Receptor beta (LXRb) (AID 2282981). As to conditions: HepG2 Attagene TRANS GAL4-LXRb reporter, mRNA. Summed up: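 In this TRANS format, exogenous chimeric NR-Gal4 protein activity, not endogenous factors, drives reporter expression in transfected human HepG2 cells. Exposure lasted 24 h; reporter mRNA was read by fluorescent capillary electrophoresis.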

The target in assay [20] is Oxysterols receptor LXR-alpha (Homo sapiens) (UniProt Q13133). The assay is described as follows: ATG_LXRa_TRANS: Attagene TRANS-FACTORIAL HepG2 Assay for human Liver X Receptor alpha (LXRa) (AID 2282980). As to conditions: HepG2 Attagene TRANS reporter, LXRa transactivation. The essentials:
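HepG2 cells were transiently transfected with multiplexed reporter units driven by chimeric LXRa–GAL4 fusion proteins, then dosed for 24 h. Reporter mRNA was quantified by RT-PCR, fluorescent labelling and capillary electrophoresis; gain of signal fitted against DMSO baseline.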

Sequence of X-box-binding protein 1 (Homo sapiens) (P17861 whole entry, looked up): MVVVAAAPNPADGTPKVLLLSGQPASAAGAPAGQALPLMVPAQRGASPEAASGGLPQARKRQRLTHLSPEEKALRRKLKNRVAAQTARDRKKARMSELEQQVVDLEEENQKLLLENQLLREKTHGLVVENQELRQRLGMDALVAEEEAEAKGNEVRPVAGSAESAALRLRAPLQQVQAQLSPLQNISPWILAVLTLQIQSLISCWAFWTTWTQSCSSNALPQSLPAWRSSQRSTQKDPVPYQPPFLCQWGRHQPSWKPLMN
Sequence of Glucocorticoid receptor (Homo sapiens) (P04150 whole entry, looked up, the tested form may be a part): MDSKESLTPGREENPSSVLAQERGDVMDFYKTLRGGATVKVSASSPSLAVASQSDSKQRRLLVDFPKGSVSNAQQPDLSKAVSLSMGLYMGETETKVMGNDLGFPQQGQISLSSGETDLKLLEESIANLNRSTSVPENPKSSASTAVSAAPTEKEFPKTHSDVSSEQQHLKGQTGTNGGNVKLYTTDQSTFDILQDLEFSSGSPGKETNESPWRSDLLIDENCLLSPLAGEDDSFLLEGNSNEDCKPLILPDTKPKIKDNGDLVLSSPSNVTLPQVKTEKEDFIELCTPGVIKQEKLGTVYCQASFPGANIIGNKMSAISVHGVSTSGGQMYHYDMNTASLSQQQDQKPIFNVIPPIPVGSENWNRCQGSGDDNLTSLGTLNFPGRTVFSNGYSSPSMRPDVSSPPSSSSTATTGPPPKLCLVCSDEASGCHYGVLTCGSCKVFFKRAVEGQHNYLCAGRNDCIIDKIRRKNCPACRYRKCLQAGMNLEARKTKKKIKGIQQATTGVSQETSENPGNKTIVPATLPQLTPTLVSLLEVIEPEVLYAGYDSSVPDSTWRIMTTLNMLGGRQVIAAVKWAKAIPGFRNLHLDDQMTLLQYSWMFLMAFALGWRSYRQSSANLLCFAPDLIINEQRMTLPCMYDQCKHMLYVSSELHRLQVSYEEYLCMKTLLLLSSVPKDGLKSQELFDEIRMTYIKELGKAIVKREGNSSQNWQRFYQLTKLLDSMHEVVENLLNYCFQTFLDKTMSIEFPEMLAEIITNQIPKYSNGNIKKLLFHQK
Sequence of Hepatocyte nuclear factor 4-alpha (Homo sapiens) (P41235 whole entry, looked up, the tested form may be a part): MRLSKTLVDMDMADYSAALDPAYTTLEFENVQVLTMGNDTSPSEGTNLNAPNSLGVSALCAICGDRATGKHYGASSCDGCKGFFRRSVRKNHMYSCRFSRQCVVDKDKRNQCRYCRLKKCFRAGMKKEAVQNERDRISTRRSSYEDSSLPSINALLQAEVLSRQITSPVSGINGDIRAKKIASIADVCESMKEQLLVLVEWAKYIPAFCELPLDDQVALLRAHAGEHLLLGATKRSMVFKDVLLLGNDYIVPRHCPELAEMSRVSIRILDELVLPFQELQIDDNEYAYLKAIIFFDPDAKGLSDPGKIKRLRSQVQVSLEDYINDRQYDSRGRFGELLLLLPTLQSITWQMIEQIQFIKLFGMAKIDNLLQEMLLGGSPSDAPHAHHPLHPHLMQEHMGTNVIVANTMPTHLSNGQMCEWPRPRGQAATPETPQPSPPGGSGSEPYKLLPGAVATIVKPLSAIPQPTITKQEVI
Sequence of Bile acid receptor (Homo sapiens) (Q96RI1 whole entry, looked up, the tested form may be a part): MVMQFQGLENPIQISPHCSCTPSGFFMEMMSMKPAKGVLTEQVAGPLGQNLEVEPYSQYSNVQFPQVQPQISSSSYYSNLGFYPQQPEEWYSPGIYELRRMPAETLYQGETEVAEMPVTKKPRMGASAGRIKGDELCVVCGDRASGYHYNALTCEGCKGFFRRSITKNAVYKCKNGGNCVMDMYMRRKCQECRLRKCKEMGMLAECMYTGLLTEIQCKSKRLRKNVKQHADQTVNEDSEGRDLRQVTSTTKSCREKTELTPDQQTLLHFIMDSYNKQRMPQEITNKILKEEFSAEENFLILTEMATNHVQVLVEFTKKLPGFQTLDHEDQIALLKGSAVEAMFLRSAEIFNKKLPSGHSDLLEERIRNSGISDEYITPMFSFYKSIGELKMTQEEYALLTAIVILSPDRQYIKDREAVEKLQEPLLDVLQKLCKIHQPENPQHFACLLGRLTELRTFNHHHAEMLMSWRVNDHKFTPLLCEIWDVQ
Sequence of Transcriptional activator Myb (Homo sapiens) (P10242 whole entry, looked up): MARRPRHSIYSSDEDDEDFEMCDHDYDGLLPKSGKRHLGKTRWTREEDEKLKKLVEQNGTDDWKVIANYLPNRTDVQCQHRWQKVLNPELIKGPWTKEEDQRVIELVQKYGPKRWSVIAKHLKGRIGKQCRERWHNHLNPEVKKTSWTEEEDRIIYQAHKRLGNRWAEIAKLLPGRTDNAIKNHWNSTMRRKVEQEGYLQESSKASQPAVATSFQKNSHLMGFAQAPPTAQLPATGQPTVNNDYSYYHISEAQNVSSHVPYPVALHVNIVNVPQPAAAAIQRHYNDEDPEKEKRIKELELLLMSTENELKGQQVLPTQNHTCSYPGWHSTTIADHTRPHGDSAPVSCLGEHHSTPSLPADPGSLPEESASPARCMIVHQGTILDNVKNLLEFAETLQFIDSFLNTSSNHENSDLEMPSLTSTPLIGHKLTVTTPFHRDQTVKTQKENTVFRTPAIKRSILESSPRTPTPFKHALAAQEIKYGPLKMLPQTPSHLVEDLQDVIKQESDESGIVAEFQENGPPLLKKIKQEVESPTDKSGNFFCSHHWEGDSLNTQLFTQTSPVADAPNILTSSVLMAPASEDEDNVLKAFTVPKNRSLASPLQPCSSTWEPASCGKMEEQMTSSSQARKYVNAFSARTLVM
Sequence of Estrogen-related receptor gamma (Homo sapiens) (P62508 whole entry, looked up, the tested form may be a part): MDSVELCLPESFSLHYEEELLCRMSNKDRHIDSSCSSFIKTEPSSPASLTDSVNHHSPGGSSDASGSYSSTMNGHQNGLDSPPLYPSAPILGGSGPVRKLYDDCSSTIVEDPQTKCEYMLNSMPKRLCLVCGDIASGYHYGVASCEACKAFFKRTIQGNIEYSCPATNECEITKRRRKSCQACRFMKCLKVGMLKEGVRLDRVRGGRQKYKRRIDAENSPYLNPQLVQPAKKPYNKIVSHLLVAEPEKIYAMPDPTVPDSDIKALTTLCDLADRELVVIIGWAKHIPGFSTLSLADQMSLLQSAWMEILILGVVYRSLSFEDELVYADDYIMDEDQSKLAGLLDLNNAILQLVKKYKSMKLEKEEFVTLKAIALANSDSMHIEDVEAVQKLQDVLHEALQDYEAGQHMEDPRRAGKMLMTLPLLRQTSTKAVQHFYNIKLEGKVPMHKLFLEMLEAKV
Sequence of Steroid hormone receptor ERR1 (Homo sapiens) (P11474 whole entry, looked up, the tested form may be a part): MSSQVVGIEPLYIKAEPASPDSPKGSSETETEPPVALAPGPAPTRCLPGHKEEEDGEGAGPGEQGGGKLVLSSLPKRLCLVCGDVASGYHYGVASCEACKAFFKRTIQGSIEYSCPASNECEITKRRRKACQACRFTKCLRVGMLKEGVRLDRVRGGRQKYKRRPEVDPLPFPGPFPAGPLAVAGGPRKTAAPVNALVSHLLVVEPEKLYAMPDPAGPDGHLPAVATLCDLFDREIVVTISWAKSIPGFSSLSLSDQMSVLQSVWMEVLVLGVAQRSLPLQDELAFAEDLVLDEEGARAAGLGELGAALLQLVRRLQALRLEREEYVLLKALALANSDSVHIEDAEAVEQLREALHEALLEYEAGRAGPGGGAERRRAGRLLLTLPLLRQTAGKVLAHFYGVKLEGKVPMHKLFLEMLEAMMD

As a reminder, the AC50 is the concentration giving half of the maximal activity seen. As for `Cc1cccc2c1ccc1ccccc12`, the compound was called inactive in assay [1], in [2], in assay [3], in assay [4], in assay [6] and in assay [7]. The call in assay [8], in assay [9], in [10], in assay [11], in assay [12] and in assay [13] was inactive. For the same compound, the compound was classed as inactive in [14]. In assay [5], the AC50 is 11.2 µM (active).

On to `c1cc2cccc3c4cccc5cccc(c(c1)c23)c54`, for which the call in [1], in [2], in assay [3], in [4], in [5] and in assay [6] was inactive. In addition, the compound was classed as inactive in assay [7], in [15], in assay [9], in assay [16], in assay [17] and in [12]. Moreover, the compound was called inactive in [13] and in assay [14].

For `CN(C)c1ccc(C(=C2C=CC(=[N+](C)C)C=C2)c2ccccc2)cc1`, the compound was classed as inactive in assay [1], in assay [2], in assay [7], in assay [18], in assay [15] and in assay [9]. The compound was called inactive in [16], in assay [19], in [10], in [17], in assay [11] and in [13]. For the same compound, the compound was classed as inactive in assay [14]. In addition, the concentration at half-maximal activity (AC50) in [2] was 1.85 µM (active); in assay [3], 1.82 µM (active) and 1.3 µM (active); in assay [7] it was 1.94 µM (active); in assay [12] it was 543 nM (active) and 1.4 µM (active).

Regarding `C=CC(=O)OCCC(F)(F)C(F)(F)C(F)(F)C(F)(F)C(F)(F)C(F)(F)F`, the outcome in assay [1], in assay [2], in assay [3], in assay [4], in assay [18] and in assay [15] was inactive. Moreover, the compound was called inactive in [9], in assay [16], in [20], in [17], in assay [12] and in assay [13]. The call in assay [14] was inactive. The AC50 in assay [5] was 12.8 µM (active).
